The results in this text go back to PubChem BioAssay (EPA / NIEHS).

“And” between values parts separate entries of the source, which are not always exact repeats. Equal values may be shown once. Some structures have more than one record in an assay (separate samples or runs), and their calls can disagree. The source made the active and inactive calls. How the source made its calls: active means hit-call score of the fitted dose curve at least 0.9, where 1 is the maximum; inactive means score below 0.9.

By AC50 is commonly meant the midpoint of the concentration-response curve, whichever way the signal moves.

Read-out in assay [1]: Plasminogen activator inhibitor-1 (PAI1), SERPINE1 (gene 5054)
Briefly: BSK_MyoF_PAI1: BioMAP Diversity Plus: MyoF Assay for Plasminogen activator inhibitor-1 (PAI1) Biomarker Activity (AID 2284256).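 On outcome: PAI-1 protein level measured by ELISA in fibroblast cultures; PAI-1 read 24 h after compound addition.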 The settings on record: primary human lung fibroblasts. The gist of the method: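 Human lung fibroblasts (MyoF system) were exposed to test chemicals for 24 h, then PAI-1 was quantified by ELISA. Activity was fitted in the positive (signal-gain) direction relative to DMSO vehicle as baseline.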

Read-out in a further assay: CD69, CD69 (gene 969)
Briefly: BSK_IMphg_CD69: BioMAP Diversity Plus: IMphg Assay for CD69 Biomarker Activity (AID 2284257). To be noted: primary human endothelial cells with macrophages. The gist of the method: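 Human venular endothelial cells co-cultured with macrophages; CD69 quantified by ELISA 24 h after compound addition. Activity fitted in the positive direction relative to DMSO baseline; cytotoxicity tracked in parallel cultures via SRB total-protein staining.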

Read-out in assay [2]: Eotaxin 3, CCL26 (gene 10344)
Briefly: BSK_BF4T_Eotaxin3: BioMAP Diversity Plus: BF4T Assay for Eotaxin 3 Biomarker Activity (AID 2284258). To be noted: primary human bronchial epithelial cells with fibroblasts. The gist of the method:
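Co-culture of human bronchial epithelial cells and dermal fibroblasts, exposed to chemicals for 24 h versus DMSO. Eotaxin-3 quantified by ELISA; cytotoxicity checked in parallel cultures by sulforhodamine B total-protein staining.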

Read-out in assay [3]: Monocyte Chemoattractant Protein-1 (MCP1), CCL2 (gene 6347)
Briefly: BSK_BF4T_MCP1: BioMAP Diversity Plus: BF4T Assay for Monocyte Chemoattractant Protein-1 (MCP1) Biomarker Activity (AID 2284259). The settings on record: primary human bronchial epithelial cells with fibroblasts. The gist of the method:
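Co-culture of bronchial epithelial cells and dermal fibroblasts dosed with chemical; MCP-1 measured by ELISA 24 h later. Activity fitted in positive direction versus DMSO; cytotoxicity checked by SRB staining in parallel cultures.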

Read-out in assay [4]: Intercellular Adhesion Molecule 1 (ICAM1), ICAM1 (gene 3383)
Description: BSK_BF4T_ICAM1: BioMAP Diversity Plus: BF4T Assay for Intercellular Adhesion Molecule 1 (ICAM1) Biomarker Activity (AID 2284260). To be noted: primary human bronchial epithelial cells with fibroblasts. The gist of the method:
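Co-culture of human bronchial epithelial cells and dermal fibroblasts exposed 24 h to chemical; cell-surface ICAM-1 quantified by ELISA. Parallel SRB total-protein staining assessed cytotoxicity; activity fitted relative to DMSO.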

Read-out in assay [5]: Interleukin-8 (IL8), CXCL8 (gene 3576)
Description: BSK_MyoF_IL8: BioMAP Diversity Plus: MyoF Assay for Interleukin-8 (IL8) Biomarker Activity (AID 2284261). The settings on record: primary human lung fibroblasts. The gist of the method: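 IL-8 quantified by ELISA after 24 h compound exposure of primary human lung fibroblasts. SRB staining of parallel cultures flagged cytotoxicity; DMSO served as baseline.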

Read-out in another assay: CD90, THY1 (gene 7070)
Description: BSK_BF4T_CD90: BioMAP Diversity Plus: BF4T Assay for CD90 Biomarker Activity (AID 2284262). To be noted: primary human bronchial epithelial cells with fibroblasts. The gist of the method: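 Co-culture of human bronchial epithelial cells and dermal fibroblasts, 24 h compound exposure. Cell-surface CD90 measured by ELISA relative to DMSO; parallel SRB total-protein staining for cytotoxicity.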

Read-out in assay [6]: Interleukin-8 (IL8), CXCL8 (gene 3576)
Briefly: BSK_BF4T_IL8: BioMAP Diversity Plus: BF4T Assay for Interleukin-8 (IL8) Biomarker Activity (AID 2284263). The settings on record: primary human bronchial epithelial cells with fibroblasts. The gist of the method: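 Human bronchial epithelial cells with dermal fibroblasts co-culture; IL-8 measured by ELISA 24 hours after dosing, fitted vs DMSO. Cytotoxicity tracked in parallel cultures by SRB total-protein staining.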

Read-out in assay [7]: Interleukin-1 alpha (IL1a), IL1A (gene 3552)
Briefly: BSK_BF4T_IL1a: BioMAP Diversity Plus: BF4T Assay for Interleukin-1 alpha (IL1a) Biomarker Activity (AID 2284264). The settings on record: primary human bronchial epithelial cells with fibroblasts. The gist of the method:
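Human bronchial epithelial cells co-cultured with dermal fibroblasts, dosed and read at 24 h. Secreted/surface IL-1α quantified by ELISA; gain-of-signal fitted relative to DMSO baseline. Parallel SRB total-protein staining tracked cytotoxicity.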

Read-out in assay [8]: Macrophage Inflammatory Protein-1 Alpha (MIP1a), CCL3 (gene 6348)
Description: BSK_IMphg_MIP1a: BioMAP Diversity Plus: IMphg Assay for Macrophage Inflammatory Protein-1 Alpha (MIP1a) Biomarker Activity (AID 2284255). The settings on record: primary human endothelial cells with macrophages. The gist of the method:
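Co-culture of human venular endothelial cells and macrophages exposed to compounds for 24 h; MIP-1a measured by ELISA relative to DMSO. Cytotoxicity assessed in parallel cultures by sulforhodamine B total-protein staining at 560 nm.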

With `OCC(F)(F)C(F)(F)C(F)(F)F`, the outcome in [1] is “inactive”; with CD69, CD69 (gene 969), “inactive”; in [2], “inactive”; in assay [3], “inactive”; in assay [4], “inactive”; in [5], “inactive”. The outcome with CD90, THY1 (gene 7070) is “inactive”; in [6], “inactive”; in assay [7] it was “inactive”.

`O=C(O)C(F)(OC(F)(F)C(F)(OC(F)(F)C(F)(F)C(F)(F)F)C(F)(F)F)C(F)(F)F` (configuration not stated): the outcome in assay [1] is “inactive”; with CD69, CD69 (gene 969), “inactive”; in [2], “inactive”; in assay [3], “inactive”; in assay [4], “inactive”; in assay [5], “inactive”. For the same compound, the outcome in the assay with CD90, THY1 (gene 7070) was “inactive”; in assay [6], “inactive”.

On to `C#C[C@]1(O)CC[C@H]2[C@@H]3CCc4cc(OC)ccc4[C@H]3CC[C@@]21C`, for which the result in assay [1] and in [5] was inactive.

`OCC(F)(F)C(F)(F)C(F)(F)C(F)(F)C(F)(F)C(F)(F)F`: the outcome in [1] is “inactive”; with CD69, CD69 (gene 969), “inactive”; in [2], “inactive”; in [3] it was “inactive”; in assay [4], “inactive”; in [5] it was “inactive”. Further, the outcome with CD90, THY1 (gene 7070) was “inactive”; in [6] it was “inactive”.

In the case of `C=CC(=O)OCC(F)(F)C(F)(F)C(F)(F)C(F)(F)COC(=O)C=C`, the AC50 in [1] was 15.4 µM (active) and 16.7 µM (active); with CD69, CD69 (gene 969), 30 µM (active); in assay [2], 21.9 µM (active) and 30 µM (active); in assay [3], 11.2 µM (active) and 15.5 µM (active); in assay [4], 9.07 µM (active) and 16.9 µM (active); in assay [5], 19.5 µM (active) and 13.8 µM (active). Besides, in [6], the AC50 was 30 µM (active). In addition, the outcome in the assay with CD90, THY1 (gene 7070) is “inactive”; in assay [6], “inactive”.

Turning to `CCCCOCCOCCOC(=O)CCCCC(=O)OCCOCCOCCCC`, the outcome in [1] and in assay [5] was inactive.

On to `O=C(O)C(F)(F)C(F)(F)C(F)(F)C(F)(F)C(F)(F)C(F)(F)C(F)(F)C(F)(F)C(F)(F)C(F)(F)C(F)(F)C(F)(F)F`, for which the outcome was “inactive” in assay [8]; “inactive” in the assay with CD69, CD69 (gene 969); “inactive” in [2]; “inactive” in assay [3]; “inactive” in [4]; “inactive” in assay [5]. Besides, the outcome in the assay with CD90, THY1 (gene 7070) is “inactive”; in assay [6], “inactive”; in assay [7], “inactive”.

On to `CCO[Si](CCC(F)(F)C(F)(F)C(F)(F)C(F)(F)C(F)(F)C(F)(F)F)(OCC)OCC`, for which the outcome in [8] was “inactive”; with CD69, CD69 (gene 969), “inactive”; in [2], “inactive”; in assay [3], “inactive”; in assay [4], “inactive”; in assay [5], “inactive”. Further, the outcome is “inactive” with CD90, THY1 (gene 7070) and “inactive” in [6]. Besides, the AC50 in the assay with CD69, CD69 (gene 969) is 0.26 µM (active).

For `COC(=O)CCC(F)(F)C(F)(F)C(F)(F)C(F)(F)F`, the outcome in [1] was “inactive”; with CD69, CD69 (gene 969), “inactive”; in [2] it was “inactive”; in assay [3] it was “inactive”; in assay [4] it was “inactive”; in assay [5], “inactive”. Besides, the outcome was “inactive” in the assay with CD90, THY1 (gene 7070) and “inactive” in assay [6].

Turning to `Oc1ccc(Nc2ccccc2)cc1`, the AC50 in assay [5] is 3.97 µM (active).

With `CCc1ccc(C(c2ccc(CC)cc2)C(Cl)Cl)cc1`, the concentration at half-maximal activity (AC50) in assay [5] is 7.95 µM (active).

As to `CC(=O)Nc1ccc(N=Nc2cc(C)ccc2O)cc1`, the outcome in [1] and in assay [5] was inactive.

On to `CS(C)(=O)=O`, for which the result in assay [1] and in assay [5] was inactive.

On to `CCCCCCCCCCCCCCCC[N+](C)(C)Cc1ccccc1`, for which, in assay [5], the concentration at half-maximal activity (AC50) is 5.84 µM (active).

Consider `O[Si](c1ccccc1)(c1ccccc1)c1ccccc1`, for which the half-maximal activity concentration (AC50) in assay [5] is 8.82 µM (active).

Regarding `O=C(CC(=O)C(F)(F)C(F)(F)F)C(F)(F)F`, the outcome with CD69, CD69 (gene 969) was “inactive”; in assay [2], “inactive”; in assay [3] it was “inactive”; in assay [4] it was “inactive”; in assay [5] it was “inactive”; with CD90, THY1 (gene 7070), “inactive”. Moreover, in assay [6], the result was inactive.

With `NC(=O)C(F)(F)C(F)(F)C(F)(F)C(F)(F)F`, the outcome was “inactive” in the assay with CD69, CD69 (gene 969); “inactive” in assay [2]; “inactive” in [3]; “inactive” in assay [4]; “inactive” in assay [5]; “inactive” in the assay with CD90, THY1 (gene 7070). Besides, the result in [6] was inactive. For the same compound, the AC50 in assay [3] was 26.5 µM (active).

With `O=C(O)C(F)(F)C(F)(F)C(F)(F)F`, the outcome with CD69, CD69 (gene 969) was “inactive”; in assay [2], “inactive”; in [3] it was “inactive”; in [4], “inactive”; in [5], “inactive”; with CD90, THY1 (gene 7070), “inactive”. Further, the result in assay [6] and in assay [7] was inactive.

For `N=C(N)C(F)(F)C(F)(F)C(F)(F)C(F)(F)C(F)(F)C(F)(F)C(F)(F)F`, the outcome is “inactive” in the assay with CD69, CD69 (gene 969); “inactive” in [2]; “inactive” in assay [3]; “inactive” in assay [4]; “inactive” in [5]; “inactive” in the assay with CD90, THY1 (gene 7070). Besides, in assay [6], the outcome was inactive. Moreover, the AC50 in assay [2] is 38.9 µM (active).

As for `O=C(O)C(F)(F)C(F)(F)C(F)(F)C(F)(F)F`, the outcome with CD69, CD69 (gene 969) was “inactive”; in assay [2], “inactive”; in assay [3], “inactive”; in assay [4] it was “inactive”; in assay [5], “inactive”; with CD90, THY1 (gene 7070), “inactive”. Further, the outcome in assay [6] was inactive.

In the case of `FC(F)(F)C(F)(F)C(F)(F)C(F)(F)C(F)(F)C(F)(F)C(F)(F)C(F)(F)CCS`, the outcome with CD69, CD69 (gene 969) is “inactive”; in assay [2], “inactive”; in assay [3], “inactive”; in [4], “inactive”; in assay [5] it was “inactive”; with CD90, THY1 (gene 7070) it was “inactive”. Besides, the outcome in [6] was inactive.
